Holding throughout (settings): mRNA level, 48 h; actives raise or lower the signal
Read-out in assay [1]: Cytochrome P450 7A1 (Homo sapiens) (UniProt P22680)
Description: LTEA_HepaRG_CYP7A1: Life Technologies and Expression Analysis (LTEA) Assay for Cytochrome P450 7A1 (CYP7A1) using HepaRG (AID 2283496). The method, boiled down: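 HepaRG, 48 h exposure, 8-pt half-log series from 100 uM, 0.5% DMSO vehicle, duplicates. Readout: TaqMan qRT-PCR mRNA vs three housekeeping genes; bidirectional curve fit against DMSO baseline.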

Read-out in assay [2]: Glutathione S-Transferase (GSTA2), GSTA2 (gene 2939)
The experiment in a line: LTEA_HepaRG_GSTA2: Life Technologies and Expression Analysis (LTEA) Assay for Glutathione S-Transferase (GSTA2) using HepaRG (AID 2283497). The method, boiled down:
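GSTA2 transcript levels came from Fluidigm TaqMan qRT-PCR normalized to three housekeeping genes, fitted in both directions against DMSO. HepaRG cultures received chemicals for 48 h in serum-free induction medium (0.5% DMSO), 8 half-log concentrations up to 100 uM, duplicate.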

Read-out in assay [3]: Glutamate-cysteine ligase catalytic (GCLC), GCLC (gene 2729)
The experiment in a line: LTEA_HepaRG_GCLC: Life Technologies and Expression Analysis (LTEA) Assay for Glutamate-cysteine ligase catalytic (GCLC) using HepaRG (AID 2283498). The method, boiled down:
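Expression by TaqMan qRT-PCR, normalized to three housekeeping genes (ACTB, GAPDH, POLR2A), with up- or down-regulation fitted against DMSO. HepaRG cells dosed in duplicate for 48 h with 8 half-log concentrations up to 100 uM, vehicle 0.5% DMSO.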

Read-out in assay [4]: growth arrest and DNA damage 45 (GADD45G), GADD45G (gene 10912)
The experiment in a line: LTEA_HepaRG_GADD45G: Life Technologies and Expression Analysis (LTEA) Assay for growth arrest and DNA damage 45 (GADD45G) using HepaRG (AID 2283499). The method, boiled down: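 GADD45G transcript level by qRT-PCR (housekeeping-normalized: ACTB, GAPDH, POLR2A) after 48 h chemical treatment of a single HepaRG lot in serum-free induction medium; eight-point half-log series up to 100 uM in 0.5% DMSO, duplicates, up- or down-regulation scored.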

Read-out in assay [5]: Glutamate-cysteine ligase regulatory (GCLM), GCLM (gene 2730)
Description: LTEA_HepaRG_GCLM: Life Technologies and Expression Analysis (LTEA) Assay for Glutamate-cysteine ligase regulatory (GCLM) using HepaRG (AID 2283500). The method, boiled down: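 GCLM expression quantified by qRT-PCR, normalized to three housekeeping genes, after 48 h chemical treatment of HepaRG cells in duplicate at 8 concentrations (top 100 uM, half-log steps, 0.5% DMSO). Changes fitted both directions against vehicle.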

Read-out in assay [6]: Heat shock 70 kDa protein 1 (HSPA1A), gene 3303
The experiment in a line: LTEA_HepaRG_HSPA1A: Life Technologies and Expression Analysis (LTEA) Assay for Heat shock 70 kDa protein 1 (HSPA1A) using HepaRG (AID 2283502). The method in brief:
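HSPA1A expression measured by qRT-PCR with ACTB/GAPDH/POLR2A normalization; curves fitted in both directions relative to DMSO vehicle. Exposure: 48 h in HepaRG cells, duplicate 8-point half-log series from 100 uM, 0.5% DMSO, serum-free induction medium.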

Read-out in assay [7]: Hypoxia-inducible factor 1-alpha (Homo sapiens) (UniProt Q16665)
Description: LTEA_HepaRG_HIF1A: Life Technologies and Expression Analysis (LTEA) Assay for Hypoxia-inducible factor 1 (HIF1A) Trancription factor using HepaRG (AID 2283503). The method, boiled down:
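HIF1A transcript level read by qRT-PCR (ACTB, GAPDH, POLR2A normalization) after 48 h chemical exposure of HepaRG cultures. Eight half-log concentrations, top 100 uM, 0.5% DMSO vehicle, duplicates; bidirectional curve fit against DMSO baseline.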

Read-out in assay [8]: 3-Hydroxy-3-Methylglutaryl-CoA Synthase 2 (HMGCS2), HMGCS2 (gene 3158)
The experiment in a line: LTEA_HepaRG_HMGCS2: Life Technologies and Expression Analysis (LTEA) Assay for 3-Hydroxy-3-Methylglutaryl-CoA Synthase 2 (HMGCS2) using HepaRG (AID 2283504). The method in brief: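 Readout is HMGCS2 transcript by qRT-PCR, housekeeping-normalised (ACTB/GAPDH/POLR2A) and fitted bidirectionally against 0.5% DMSO. Differentiated HepaRG cells received chemicals 48 h, duplicate wells, eight half-log concentrations topping at 100 uM.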

Read-out in assay [9]: HGF (gene 3082)
The experiment in a line: LTEA_HepaRG_HGF: Life Technologies and Expression Analysis (LTEA) Assay for Hepatocyte Growth Facto (HGF) using HepaRG (AID 2283505). The method, boiled down: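 HGF transcript was quantified by TaqMan qRT-PCR against three housekeeping genes after 48 h treatment of HepaRG cells. Exposure ran in duplicate over eight half-log steps topping at 100 uM in 0.5% DMSO vehicle.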

Read-out in assay [10]: Insulin Like Growth Factor 1 (IGF1), IGF1 (gene 3479)
The experiment in a line: LTEA_HepaRG_IGF1: Life Technologies and Expression Analysis (LTEA) Assay for Insulin Like Growth Factor 1 (IGF1) using HepaRG (AID 2283506). The method, boiled down:
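Expression measured by TaqMan qRT-PCR on a Fluidigm array, with three housekeeping genes for normalisation, after 48 h treatment of HepaRG cells. Top concentration 100 uM with half-log steps, 0.5% DMSO vehicle, bidirectional fit.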

Read-out in assay [11]: Intercellular Adhesion Molecule 1 (ICAM1), ICAM1 (gene 3383)
The experiment in a line: LTEA_HepaRG_ICAM1: Life Technologies and Expression Analysis (LTEA) Assay for Intercellular Adhesion Molecule 1 (ICAM1) using HepaRG (AID 2283507). The method, boiled down:
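ICAM1 transcript levels measured by qRT-PCR, normalized to three housekeeping genes (ACTB, GAPDH, POLR2A), after 48 h chemical exposure of HepaRG cells. Duplicate eight-point half-log series from 100 uM in 0.5% DMSO; gain or loss fitted against vehicle.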

Read-out in assay [12]: Insulin-like growth factor-binding protein 1 (IGFBP1), IGFBP1 (gene 3484)
The experiment in a line: LTEA_HepaRG_IGFBP1: Life Technologies and Expression Analysis (LTEA) Assay for Insulin-like growth factor-binding protein 1 (IGFBP1) using HepaRG (AID 2283508). The method, boiled down: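 Read-out is qRT-PCR transcript level normalized to three housekeeping genes, fitted in both directions against 0.5% DMSO. Differentiated HepaRG cells received eight half-log concentrations (top 100 uM) in duplicate for 48 h in serum-free induction medium.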

Read-out in assay [13]: Interleukin 6 (IL6), IL6 (gene 3569)
The experiment in a line: LTEA_HepaRG_IL6: Life Technologies and Expression Analysis (LTEA) Assay for Interleukin 6 (IL6) using HepaRG (AID 2283509). The method, boiled down: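 Transcript levels, normalized to three housekeeping genes, were quantified by qRT-PCR after 48 h chemical treatment of HepaRG cells. Eight-point half-log series from 100 uM in 0.5% DMSO, duplicates. Fitted both directions against DMSO baseline.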

Read-out in assay [14]: Interleukin 6 Receptor (IL6R), IL6R (gene 3570)
The experiment in a line: LTEA_HepaRG_IL6R: Life Technologies and Expression Analysis (LTEA) Assay for Interleukin 6 Receptor (IL6R) using HepaRG (AID 2283510).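 On AC50: differentiated human HepaRG liver cells in serum-free induction medium.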 The method in brief: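 IL6R transcript level by qRT-PCR after 48 h chemical exposure (8-point, half-log, max 100 uM, 0.5% DMSO vehicle) of HepaRG cells in serum-free induction medium. Normalized to three housekeeping genes; curves fitted in both directions relative to DMSO.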

Read-out in assay [15]: Potassium channel subfamily K member 1 (KCNK1), KCNK1 (gene 3775)
The experiment in a line: LTEA_HepaRG_KCNK1: Life Technologies and Expression Analysis (LTEA) Assay for Potassium channel subfamily K member 1 (KCNK1) using HepaRG (AID 2283511). The method, boiled down: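 KCNK1 transcript measured by TaqMan qRT-PCR against three housekeeping genes, after HepaRG cells were treated 48 h with eight half-log concentrations (top 100 uM, 0.5% DMSO). Curves fitted bidirectionally relative to vehicle.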

Read-out in assay [16]: Keratin 19 (KRT19), KRT19 (gene 3880)
Description: LTEA_HepaRG_KRT19: Life Technologies and Expression Analysis (LTEA) Assay for Keratin 19 (KRT19) using HepaRG (AID 2283512). The method, boiled down:
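KRT19 transcript measured by TaqMan qRT-PCR, referenced to three housekeeping genes, after HepaRG cells received test chemicals for 48 h. Eight half-log concentrations, top 100 uM, 0.5% DMSO vehicle; increases and decreases both fitted.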

Read-out in assay [17]: JUN Transcription Factor, JUN (gene 3725)
The experiment in a line: LTEA_HepaRG_JUN: Life Technologies and Expression Analysis (LTEA) Assay for JUN Transcription Factor using HepaRG (AID 2283513). The method in brief:
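mRNA measured by TaqMan qRT-PCR after 48 h chemical exposure of HepaRG cultures; normalization to three housekeeping genes. Duplicate eight-point half-log curves from 100 uM in 0.5% DMSO; gain or loss fitted against DMSO baseline.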

Read-out in assay [18]: Lipase C (LIPC), LIPC (gene 3990)
The experiment in a line: LTEA_HepaRG_LIPC: Life Technologies and Expression Analysis (LTEA) Assay for Lipase C (LIPC) using HepaRG (AID 2283514). The method in brief: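 LIPC expression was quantified by qRT-PCR against three housekeeping genes (ACTB, GAPDH, POLR2A). Differentiated human HepaRG cells received eight half-log doses (top 100 uM, 0.5% DMSO) in duplicate for 48 h; fitting bidirectional relative to DMSO.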

Read-out in assay [19]: Lipoprotein lipase (LPL), LPL (gene 4023)
The experiment in a line: LTEA_HepaRG_LPL: Life Technologies and Expression Analysis (LTEA) Assay for Lipoprotein lipase (LPL) using HepaRG (AID 2283515). The method in brief: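 LPL transcript levels quantified by TaqMan qRT-PCR against three housekeeping genes after 48 h chemical treatment of HepaRG cells. Eight-point half-log series from 100 uM in 0.5% DMSO, tested in duplicate; bidirectional fitting versus vehicle.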

Read-out in assay [20]: Glutathione S-transferase M3 (GSTM3), GSTM3 (gene 2947)
Description: LTEA_HepaRG_GSTM3: Life Technologies and Expression Analysis (LTEA) Assay for Glutathione S-transferase M3 (GSTM3) using HepaRG (AID 2283501). The method in brief:
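GSTM3 transcript levels came from Fluidigm TaqMan qRT-PCR normalized to three housekeeping genes, fitted in both directions against DMSO. HepaRG cultures received chemicals for 48 h in serum-free induction medium (0.5% DMSO), 8 half-log concentrations up to 100 uM, duplicate.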

Activity calls are given as the source filed them. How the source made its calls: active means hit-call score of the fitted dose curve at least 0.9, where 1 is the maximum; inactive means score below 0.9.

Chain of Hypoxia-inducible factor 1-alpha (Homo sapiens) (Q16665 whole entry, looked up): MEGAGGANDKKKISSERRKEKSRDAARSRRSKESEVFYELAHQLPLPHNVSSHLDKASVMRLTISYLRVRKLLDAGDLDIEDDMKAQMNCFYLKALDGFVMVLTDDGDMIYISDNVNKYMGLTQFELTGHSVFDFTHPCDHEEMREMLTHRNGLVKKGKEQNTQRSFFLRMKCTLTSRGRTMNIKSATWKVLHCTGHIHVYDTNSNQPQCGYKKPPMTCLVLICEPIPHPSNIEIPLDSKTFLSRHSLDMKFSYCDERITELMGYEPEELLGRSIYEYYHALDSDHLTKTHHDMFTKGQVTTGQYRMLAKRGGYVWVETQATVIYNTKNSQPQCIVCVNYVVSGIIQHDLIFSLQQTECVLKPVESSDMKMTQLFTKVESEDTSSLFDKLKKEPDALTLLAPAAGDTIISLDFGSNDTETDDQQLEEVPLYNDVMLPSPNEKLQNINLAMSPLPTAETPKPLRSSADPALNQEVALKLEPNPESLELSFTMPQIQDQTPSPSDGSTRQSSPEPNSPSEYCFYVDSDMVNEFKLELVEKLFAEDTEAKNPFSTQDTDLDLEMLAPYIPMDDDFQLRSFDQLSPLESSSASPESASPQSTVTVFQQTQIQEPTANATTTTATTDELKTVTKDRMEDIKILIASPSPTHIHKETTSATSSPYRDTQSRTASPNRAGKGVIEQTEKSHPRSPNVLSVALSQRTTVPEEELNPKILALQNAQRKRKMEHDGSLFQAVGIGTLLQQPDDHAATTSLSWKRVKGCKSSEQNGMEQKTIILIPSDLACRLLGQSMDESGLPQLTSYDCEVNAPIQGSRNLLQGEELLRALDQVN

Consider `CCc1ccc(O)c(C(C)(C)C)c1`, for which the outcome in assay [1], in assay [2], in assay [3], in assay [4], in [5] and in [6] was inactive. Further, the call in assay [7], in assay [8], in assay [9], in assay [10], in [11] and in [12] was inactive. Further, the outcome in [13], in assay [14], in assay [15], in assay [16], in [17] and in assay [18] was inactive. Also, the outcome in assay [19] was inactive.

For the molecule `CC[C@H](C)C(=O)O[C@H]1C[C@H](O)C=C2C=C[C@H](C)[C@H](CC[C@@H](O)C[C@@H](O)CC(=O)O)[C@H]21`, the molecule was classed as inactive in [1], in assay [2], in assay [3], in [4], in [5] and in [6]. The call in [7], in [8], in [9], in assay [10], in assay [11] and in assay [12] was inactive. The outcome in assay [14], in assay [15], in assay [16], in [17], in assay [18] and in assay [19] was inactive.

Usually AC50 stands for the concentration at which the activity in the assay is half-maximal. Take `COc1cc2c(c(OC)c1OC)-c1ccc(OC)c(=O)cc1[C@@H](NC(C)=O)CC2`: the AC50 is 95 nM (active) in [1]; 107 nM (active) in assay [2]; 88.1 nM (active) in assay [3]; 84.6 nM (active) in [4]; 113 nM (active) in [7]; 286 nM (active) in assay [8]. For the same molecule, the AC50 is 123 nM (active) in [10]; 584 nM (active) in assay [12]; 144 nM (active) in assay [13]; 432 nM (active) in [14]; 301 nM (active) in assay [18]; 96 nM (active) in assay [19]. Further, the call in assay [5], in assay [20], in assay [6], in assay [9], in assay [11] and in assay [15] was inactive. Also, the outcome in [16] and in assay [17] was inactive.

The values are drawn from PubChem BioAssay (EPA / NIEHS).
